Results taken from publication PMC12529666, “Dysregulation of AGO2-miRNA dynamics underlies the AGO2-associated Lessel–Kreienkamp syndrome”.

B1: GCGCCCTA (ssRNA)
RNA 1: GAGUUCUACAGUCCGACGAUCCCAACGCGCCCUACACCUGGAAUUCUCGGGUGCCAA
RNA 2: UGGAGUGUGACAAUGGUGUUUG
DNA 1: GATCGTCGGACTGTAGAACTC
DNA 2: TTGGCACCCGAGAATTCCA
modifications: constant regions annealed to DNA blockers; guide miR-122 5' phosphate
B2: ACATTCCG (ssRNA)
RNA 1: GAGUUCUACAGUCCGACGAUCCCAACACAUUCCGCACCUGGAAUUCUCGGGUGCCAA
RNA 2: UGGAGUGUGACAAUGGUGUUUG
DNA 1: GATCGTCGGACTGTAGAACTC
DNA 2: TTGGCACCCGAGAATTCCA
modifications: constant regions annealed to DNA blockers; guide miR-122 5' phosphate
B3: ACGCCTTA (ssRNA)
RNA 1: GAGUUCUACAGUCCGACGAUCCCAACACGCCUUACACCUGGAAUUCUCGGGUGCCAA
RNA 2: UGGAGUGUGACAAUGGUGUUUG
DNA 1: GATCGTCGGACTGTAGAACTC
DNA 2: TTGGCACCCGAGAATTCCA
modifications: constant regions annealed to DNA blockers; guide miR-122 5' phosphate
B4: ACGCTCTA (ssRNA)
RNA 1: GAGUUCUACAGUCCGACGAUCCCAACACGCUCUACACCUGGAAUUCUCGGGUGCCAA
RNA 2: UGGAGUGUGACAAUGGUGUUUG
DNA 1: GATCGTCGGACTGTAGAACTC
DNA 2: TTGGCACCCGAGAATTCCA
modifications: constant regions annealed to DNA blockers; guide miR-122 5' phosphate
B5: ATATCTTA (ssRNA)
RNA 1: GAGUUCUACAGUCCGACGAUCCCAACAUAUCUUACACCUGGAAUUCUCGGGUGCCAA
RNA 2: UGGAGUGUGACAAUGGUGUUUG
DNA 1: GATCGTCGGACTGTAGAACTC
DNA 2: TTGGCACCCGAGAATTCCA
modifications: constant regions annealed to DNA blockers; guide miR-122 5' phosphate
B6: ATATTCTA (ssRNA)
RNA 1: GAGUUCUACAGUCCGACGAUCCCAACAUAUUCUACACCUGGAAUUCUCGGGUGCCAA
RNA 2: UGGAGUGUGACAAUGGUGUUUG
DNA 1: GATCGTCGGACTGTAGAACTC
DNA 2: TTGGCACCCGAGAATTCCA
modifications: constant regions annealed to DNA blockers; guide miR-122 5' phosphate
B7: GCATTCTA (ssRNA)
RNA 1: GAGUUCUACAGUCCGACGAUCCCAACGCAUUCUACACCUGGAAUUCUCGGGUGCCAA
RNA 2: UGGAGUGUGACAAUGGUGUUUG
DNA 1: GATCGTCGGACTGTAGAACTC
DNA 2: TTGGCACCCGAGAATTCCA
modifications: constant regions annealed to DNA blockers; guide miR-122 5' phosphate
B8: ATGTCCTA (ssRNA)
RNA 1: GAGUUCUACAGUCCGACGAUCCCAACAUGUCCUACACCUGGAAUUCUCGGGUGCCAA
RNA 2: UGGAGUGUGACAAUGGUGUUUG
DNA 1: GATCGTCGGACTGTAGAACTC
DNA 2: TTGGCACCCGAGAATTCCA
modifications: constant regions annealed to DNA blockers; guide miR-122 5' phosphate
B9: GCGCTCTA (ssRNA)
RNA 1: GAGUUCUACAGUCCGACGAUCCCAACGCGCUCUACACCUGGAAUUCUCGGGUGCCAA
RNA 2: UGGAGUGUGACAAUGGUGUUUG
DNA 1: GATCGTCGGACTGTAGAACTC
DNA 2: TTGGCACCCGAGAATTCCA
modifications: constant regions annealed to DNA blockers; guide miR-122 5' phosphate
B10: GTGCTTTG (ssRNA)
RNA 1: GAGUUCUACAGUCCGACGAUCCCAACGUGCUUUGCACCUGGAAUUCUCGGGUGCCAA
RNA 2: UGGAGUGUGACAAUGGUGUUUG
DNA 1: GATCGTCGGACTGTAGAACTC
DNA 2: TTGGCACCCGAGAATTCCA
modifications: constant regions annealed to DNA blockers; guide miR-122 5' phosphate
B11: GTGTTCCA (ssRNA)
RNA 1: GAGUUCUACAGUCCGACGAUCCCAACGUGUUCCACACCUGGAAUUCUCGGGUGCCAA
RNA 2: UGGAGUGUGACAAUGGUGUUUG
DNA 1: GATCGTCGGACTGTAGAACTC
DNA 2: TTGGCACCCGAGAATTCCA
modifications: constant regions annealed to DNA blockers; guide miR-122 5' phosphate

Target: AGO2 L192P (Homo sapiens, UniProt Q9UKV8 1-859, L192P;S387D;S824A;S828D;S831D;S834A)
Sequence (Q9UKV8 whole entry L192P/S387D/S824A/S828D/S831D/S834A): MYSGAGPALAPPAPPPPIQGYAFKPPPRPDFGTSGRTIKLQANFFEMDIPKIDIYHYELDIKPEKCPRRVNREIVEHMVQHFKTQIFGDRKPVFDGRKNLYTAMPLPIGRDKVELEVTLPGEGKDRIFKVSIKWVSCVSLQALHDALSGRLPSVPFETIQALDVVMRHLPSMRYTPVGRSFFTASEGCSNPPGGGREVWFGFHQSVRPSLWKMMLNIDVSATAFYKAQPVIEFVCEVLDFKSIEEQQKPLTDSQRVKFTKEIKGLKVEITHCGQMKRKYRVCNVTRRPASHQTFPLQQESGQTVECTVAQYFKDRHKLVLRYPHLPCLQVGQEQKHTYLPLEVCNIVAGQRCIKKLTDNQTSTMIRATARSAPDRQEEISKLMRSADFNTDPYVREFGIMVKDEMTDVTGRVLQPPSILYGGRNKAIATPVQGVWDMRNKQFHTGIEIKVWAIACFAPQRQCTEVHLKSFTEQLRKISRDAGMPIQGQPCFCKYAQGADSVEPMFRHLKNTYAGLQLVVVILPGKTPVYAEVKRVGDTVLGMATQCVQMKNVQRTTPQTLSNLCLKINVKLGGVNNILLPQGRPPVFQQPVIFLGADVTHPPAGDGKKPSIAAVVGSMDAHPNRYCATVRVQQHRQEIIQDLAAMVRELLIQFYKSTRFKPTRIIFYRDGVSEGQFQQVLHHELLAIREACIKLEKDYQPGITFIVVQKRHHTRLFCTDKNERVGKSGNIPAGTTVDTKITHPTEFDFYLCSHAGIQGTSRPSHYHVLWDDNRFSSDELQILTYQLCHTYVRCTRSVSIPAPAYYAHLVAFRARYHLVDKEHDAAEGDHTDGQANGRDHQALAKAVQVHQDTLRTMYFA
Experiment: RNA Bind-n-Seq (nitrocellulose filter binding and sequencing); miR-122 guide loaded in AGO2; 60 min incubation; 30 mM Tris pH 8.0, 100 mM potassium acetate, 2 mM magnesium acetate, 0.5 mM TCEP, 0.005% NP-40, 0.01 mg/ml yeast tRNA; 3 nM AGO2-miR-122, 100 nM RNA library; 60; high values mean tight binding
Details: protein: recombinant; tags: His6 (N-terminal, pFastBac HTA)
How it was run: (§1)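 Fold enrichment is each target's read fraction divided by its read fraction in the input library. Sf9 insect cells expressed His-tagged AGO2 from baculovirus; the protein was loaded with a synthetic guide RNA and purified by Ni-NTA and a biotinylated capture oligo. The bound RNA was extracted, reverse-transcribed, barcode-amplified and sequenced on Illumina.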

Binder	binding signal
B1	0.492 fold enrichment over input
B2	0.382 fold enrichment over input
B3	0.493 fold enrichment over input
B4	0.429 fold enrichment over input
B5	0.456 fold enrichment over input
B6	0.453 fold enrichment over input
B7	0.45 fold enrichment over input
B8	0.506 fold enrichment over input
B9	0.459 fold enrichment over input
B10	0.45 fold enrichment over input
B11	0.444 fold enrichment over input

Target: AGO2 A367P (Homo sapiens, UniProt Q9UKV8 1-859, A367P;S387D;S824A;S828D;S831D;S834A)
Sequence (Q9UKV8 whole entry A367P/S387D/S824A/S828D/S831D/S834A): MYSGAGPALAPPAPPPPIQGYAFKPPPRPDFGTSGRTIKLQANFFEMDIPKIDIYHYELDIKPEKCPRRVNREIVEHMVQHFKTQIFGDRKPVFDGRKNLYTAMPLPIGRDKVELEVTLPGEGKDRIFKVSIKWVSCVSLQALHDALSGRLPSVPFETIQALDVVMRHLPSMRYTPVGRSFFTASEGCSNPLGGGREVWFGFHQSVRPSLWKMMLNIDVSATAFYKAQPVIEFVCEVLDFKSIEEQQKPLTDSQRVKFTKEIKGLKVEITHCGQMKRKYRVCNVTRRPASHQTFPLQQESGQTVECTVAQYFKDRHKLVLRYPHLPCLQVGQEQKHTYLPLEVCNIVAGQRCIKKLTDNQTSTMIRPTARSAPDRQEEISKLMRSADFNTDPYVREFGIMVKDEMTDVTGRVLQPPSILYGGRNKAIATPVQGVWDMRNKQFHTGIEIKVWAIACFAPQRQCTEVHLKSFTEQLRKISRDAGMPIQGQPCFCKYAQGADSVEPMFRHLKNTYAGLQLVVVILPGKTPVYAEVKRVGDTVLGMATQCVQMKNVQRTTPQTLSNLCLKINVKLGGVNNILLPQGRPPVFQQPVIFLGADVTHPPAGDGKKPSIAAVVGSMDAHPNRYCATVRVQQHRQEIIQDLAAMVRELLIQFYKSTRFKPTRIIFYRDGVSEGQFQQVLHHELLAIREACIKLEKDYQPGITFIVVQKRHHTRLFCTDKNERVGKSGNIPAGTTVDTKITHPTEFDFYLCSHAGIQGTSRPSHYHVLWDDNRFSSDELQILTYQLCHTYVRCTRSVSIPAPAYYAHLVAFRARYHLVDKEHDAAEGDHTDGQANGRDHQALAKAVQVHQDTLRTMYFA
Experiment: as above
Details: protein: recombinant; tags: His6 (N-terminal, pFastBac HTA)
How it was run: as §1

Binder	binding signal
B1	0.195 fold enrichment over input
B2	0.156 fold enrichment over input
B3	0.221 fold enrichment over input
B4	0.173 fold enrichment over input
B5	0.179 fold enrichment over input
B6	0.18 fold enrichment over input
B7	0.181 fold enrichment over input
B8	0.238 fold enrichment over input
B9	0.19 fold enrichment over input
B10	0.177 fold enrichment over input
B11	0.197 fold enrichment over input

Target: AGO2 T357M (Homo sapiens, UniProt Q9UKV8 1-859, T357M;S387D;S824A;S828D;S831D;S834A)
Sequence (Q9UKV8 whole entry T357M/S387D/S824A/S828D/S831D/S834A): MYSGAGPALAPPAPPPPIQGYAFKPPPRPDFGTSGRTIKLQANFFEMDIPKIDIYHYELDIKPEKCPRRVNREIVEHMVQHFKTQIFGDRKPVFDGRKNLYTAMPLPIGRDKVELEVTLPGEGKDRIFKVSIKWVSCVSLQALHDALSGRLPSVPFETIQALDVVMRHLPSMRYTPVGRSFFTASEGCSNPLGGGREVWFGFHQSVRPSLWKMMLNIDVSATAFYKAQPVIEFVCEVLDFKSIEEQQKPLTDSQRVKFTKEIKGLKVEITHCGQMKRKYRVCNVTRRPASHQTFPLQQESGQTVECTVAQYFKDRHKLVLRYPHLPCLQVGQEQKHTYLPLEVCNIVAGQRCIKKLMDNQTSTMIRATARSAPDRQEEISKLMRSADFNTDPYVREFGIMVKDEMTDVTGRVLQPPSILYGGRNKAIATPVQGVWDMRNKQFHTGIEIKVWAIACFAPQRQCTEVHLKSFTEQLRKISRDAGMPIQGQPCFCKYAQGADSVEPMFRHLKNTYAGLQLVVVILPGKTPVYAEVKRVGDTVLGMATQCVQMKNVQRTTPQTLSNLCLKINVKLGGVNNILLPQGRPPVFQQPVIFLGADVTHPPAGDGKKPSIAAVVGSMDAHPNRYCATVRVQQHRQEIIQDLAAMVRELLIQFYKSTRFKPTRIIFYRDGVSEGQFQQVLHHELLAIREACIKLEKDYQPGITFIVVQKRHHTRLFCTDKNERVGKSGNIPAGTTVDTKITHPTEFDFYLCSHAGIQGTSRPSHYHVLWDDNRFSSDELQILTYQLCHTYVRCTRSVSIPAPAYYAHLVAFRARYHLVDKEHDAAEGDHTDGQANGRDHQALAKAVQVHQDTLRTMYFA
Experiment: as above
Details: protein: recombinant; tags: His6 (N-terminal, pFastBac HTA)
How it was run: as §1

Binder	binding signal
B1	0.721 fold enrichment over input
B2	0.428 fold enrichment over input
B3	0.625 fold enrichment over input
B4	0.54 fold enrichment over input
B5	0.593 fold enrichment over input
B6	0.631 fold enrichment over input
B7	0.63 fold enrichment over input
B8	0.592 fold enrichment over input
B9	0.635 fold enrichment over input
B10	0.623 fold enrichment over input
B11	0.556 fold enrichment over input

Target: AGO2 F182del (Homo sapiens, UniProt Q9UKV8 1-859, S387D;S824A;S828D;S831D;S834A;del182-182)
Sequence (Q9UKV8 other isoform, or with tags, fused parts or gaps S387D;S824A;S828D;S831D;S834A;del182-182): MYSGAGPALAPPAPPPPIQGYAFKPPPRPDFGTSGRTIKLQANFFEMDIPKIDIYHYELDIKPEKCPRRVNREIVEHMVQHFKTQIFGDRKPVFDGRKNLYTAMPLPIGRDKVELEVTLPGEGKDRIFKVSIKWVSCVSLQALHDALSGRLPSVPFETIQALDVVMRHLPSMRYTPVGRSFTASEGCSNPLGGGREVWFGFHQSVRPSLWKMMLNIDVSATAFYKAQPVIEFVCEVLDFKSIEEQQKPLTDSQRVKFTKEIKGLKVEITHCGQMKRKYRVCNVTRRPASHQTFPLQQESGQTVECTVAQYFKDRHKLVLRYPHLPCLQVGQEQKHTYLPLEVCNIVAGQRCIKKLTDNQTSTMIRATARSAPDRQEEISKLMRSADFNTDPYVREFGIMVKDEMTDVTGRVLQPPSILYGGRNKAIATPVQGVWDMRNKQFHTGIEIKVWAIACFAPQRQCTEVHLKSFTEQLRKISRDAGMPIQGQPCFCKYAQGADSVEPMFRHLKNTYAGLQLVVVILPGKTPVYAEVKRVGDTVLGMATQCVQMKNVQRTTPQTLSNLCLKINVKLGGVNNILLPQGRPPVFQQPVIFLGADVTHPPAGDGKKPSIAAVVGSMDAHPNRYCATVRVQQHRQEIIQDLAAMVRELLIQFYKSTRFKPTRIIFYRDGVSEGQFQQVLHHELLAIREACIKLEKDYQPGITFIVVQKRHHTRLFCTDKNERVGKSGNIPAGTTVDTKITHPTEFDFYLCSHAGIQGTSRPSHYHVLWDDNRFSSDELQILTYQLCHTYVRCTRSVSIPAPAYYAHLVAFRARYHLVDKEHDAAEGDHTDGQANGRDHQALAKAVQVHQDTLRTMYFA
Experiment: as above
Details: protein: recombinant; tags: His6 (N-terminal, pFastBac HTA)
How it was run: as §1

Binder	binding signal
B2	0.178 fold enrichment over input
B3	0.246 fold enrichment over input
B8	0.262 fold enrichment over input
B11	0.125 fold enrichment over input
